Most compounds without a hit are left out; they make up all but 11% or so of the library.
HEK293 tox = HEK 293 cell cytotoxicity; HEK 293 viability, ATP luminescence (CellTiter-Glo), 48-72 h; actives 6.6% (n = 94,000); Potency, µM (top dose mostly 115 µM), without a hit: at the highest dose activity change, negative = cytotoxicity, usual class: inhibitors; note: nearly all actives have a fitted effect of over 60% in size
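Read-out: CellTiter-Glo ATP luminescence. Cells: HEK 293, 250 cells/well. Exposure: 48 or 72 hr, 37 degree Celsius.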
NPR1 antag = blocks ANP-stimulated signaling of human Npr1 receptor; P16066; HEK293 hNpr1 GloSensor cGMP, ANP-stimulated luminescence; Potency, µM (titrated, usually from 46.3 µM), for the others: at the top dose activity change, negative = inhibition, most hits filed as inhibitors; actives 1.6% (n = 76,000); AID 1347048; calls by dose curve; note: nearly all actives have a fitted effect of over 60% in size
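HEK293 cells stably expressing human Npr1 and cGMP GloSensor pGS-40F, loaded 2 h with 2% GloSensor reagent, given compound 30 min at room temperature. Luminescence read before and 20 min after 0.1 nM hNppA.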
Luciferase inh = inhibitors of firefly (Photinus pyralis) luciferase; P08659; Potency, µM (top dose mostly 115 µM), usual class: inhibitors; purified P. pyralis luciferase, luminescence, biochemical; actives 2.5% (n = 76,000); note: nearly all actives have a fitted effect of over 65% in size
Target sequence (P08659 whole entry, looked up): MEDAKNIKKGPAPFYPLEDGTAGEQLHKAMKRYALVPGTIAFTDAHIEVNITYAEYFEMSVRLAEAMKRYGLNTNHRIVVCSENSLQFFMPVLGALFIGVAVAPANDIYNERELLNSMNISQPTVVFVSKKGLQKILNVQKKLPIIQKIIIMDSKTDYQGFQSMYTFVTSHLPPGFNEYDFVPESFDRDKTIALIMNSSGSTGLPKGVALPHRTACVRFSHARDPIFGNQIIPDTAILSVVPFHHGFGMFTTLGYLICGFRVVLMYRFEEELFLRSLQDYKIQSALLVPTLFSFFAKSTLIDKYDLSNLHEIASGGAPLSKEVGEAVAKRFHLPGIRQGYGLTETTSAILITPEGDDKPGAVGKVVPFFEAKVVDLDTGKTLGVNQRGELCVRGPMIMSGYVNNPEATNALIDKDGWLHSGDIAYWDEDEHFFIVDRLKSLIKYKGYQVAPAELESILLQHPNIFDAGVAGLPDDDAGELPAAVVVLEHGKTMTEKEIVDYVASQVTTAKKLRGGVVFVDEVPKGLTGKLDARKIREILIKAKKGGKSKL
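Purified 10nM P. pyralis luciferase with 10uM D-luciferin and 10uM ATP in 50mM Tris acetate pH 7.5, 10mM Mg acetate, 0.01% Tween-20, 0.05% BSA. qHTS titration; luminescence read by CCD imager.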
3T3 cytotox = cytotoxic compounds in NIH 3T3 cells; NIH 3T3 viability, CellTiter-Glo ATP luminescence, 48-72 h; Potency, µM (highest dose often 96.7 µM), for the others: at the highest dose activity change, negative = cytotoxicity, actives largely listed as inhibitors; actives 4.3% (n = 94,000); note: nearly all actives have a fitted effect of over 55% in size
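Mouse fibroblast NIH 3T3 cells, 400 per well, received compound via pintool and were incubated for 48 or 72 hr prior to CellTiter-Glo ATP luminescence measurement.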
The depositor's hits bear a star; i = inactive; u = inconclusive; x = no result shown; [ ] = another dose, or the depositor's remark. Unless noted, calls come from the whole dose curve; as a rule, active = well fitted curve in the direction sought with a large enough effect; inconclusive = small, poorly fitted or top-dose-only effect, or another doubt; inactive = no such curve, though single readings can be large; an effect the other way counts as inactive or inconclusive. % is set by controls: 0 for no effect and ±100 for the full control effect; potency is the fitted concentration of half-maximal effect.

SMILES | HEK293 tox | NPR1 antag | Luciferase inh | 3T3 cytotox
O=C(NCC1CN(Cc2cccc(O)c2)CC12CN(c1ccccc1)C2)c1ccccc1 (centres undefined) | u | -18%[70.6 µM] | i | 28µM*
COc1ccc(-c2nnc(C[C@@H]3C[C@@H](C(C)C)[C@H](CN4CCN(CCO)CC4)C=C3C)o2)cc1 | 45µM* | -4% | i | u
CC1CCN(c2ccc(CNC(=O)c3ccc4c(c3)C(O)CCCCCN4C)cc2)CC1 (centres undefined) | u | -16% | i | 40µM*
COc1cccc(CN2CCC3(CC2)OC(=O)N(Cc2ccccc2)C3(C)c2ccccc2)c1 (centres undefined) | u | -11% | i | u
COCCn1ncc(N2CCCC(CC(=O)Nc3ccc(Cl)cc3)C2)cc1=O (centres undefined) | u | -11% | i | 32µM*
O=C(O)c1ccnc(-c2ccnc(NCC(O)c3ccccc3Cl)n2)c1 (centres undefined) | i | 2% | 32µM* | i
Cc1ccccc1-n1nc(C)c(CCC(=O)N(C)C(C)C)c1Oc1ccccc1F | 45µM* | -19% | i | u
COC1CCN(C(=O)Cc2c[nH]c3ncc(-c4ccccc4)cc23)CC1 | -1%[172 µM] | -3%[70.6 µM] | u | u
Cc1sc2ccn(Cc3ccc(F)cc3)c(=O)c2c1C(=O)NCCCN1CCOCC1 | u | 2% | i | -5%
COc1ccccc1-c1ccc(C(=O)N2CCC(NC(=O)c3ccc(Cl)cc3)CC2)cc1 | u | x | x | -29%
O=C(Nc1cccnc1)c1nnn2c1CN(Cc1ccccc1F)C(=O)CC2 | -1%[172 µM] | 0%[70.6 µM] | i | 100µM*
CC(=O)N1CCN(c2cc(-c3ccccc3)nc3c(C)noc23)CC1 | -18%[172 µM] | 1%[70.6 µM] | i | 89µM*
CNC(=O)c1cc(-c2ccc(OC)c(OC)c2)cc2c1OCCN2Cc1cccnc1 | -12%[172 µM] | 2%[70.6 µM] | i | 22µM*
O=C(NCCc1ccccc1)Nc1cccc(-c2ccc(N3CCCCC3)nn2)c1 | u | 8.9µM* | 0.25µM* | -27%
Cc1ccc(C(=O)N2CCC(n3cc(-c4nc(-c5ccccc5)no4)nn3)CC2)cc1 | u | -21% | i | -17%
N#CC1CCN(C(=O)c2ccc3nnc(-c4ccc(Cl)cc4)n3c2)CC1 | -13% | x | x | -18%
Cc1ccc(Nc2ccnc(N3CCC(C(=O)NCC4CC4)CC3)n2)cc1 | u | x | x | 32µM*
O=C1c2cnc(-c3cc(F)cc(F)c3)nc2OCCN1Cc1ccccc1 | u | -8%[70.6 µM] | 45µM* | u
CN(C)C(=O)c1ccc(-c2ncc3c(n2)OCCN(Cc2ccccc2)C3=O)cc1 | u | 1%[70.6 µM] | i | -21%[138 µM]
COc1ccc(N2CC3CCC(C2)N3Cc2cccc(-c3cccnc3)c2)cc1 | 40µM* | x | x | u
CCNCc1ccc(-c2ccc(Cl)cc2)o1 | u | 3% | i | u
CCn1cc(S(=O)(=O)N2CCCC2Cc2noc(-c3ccccc3)n2)cn1 (centres undefined) | 45µM* | x | x | u
Cc1noc(C)c1Cc1ccc(C(=O)N2CCC(C)(c3noc(-c4cccnc4)n3)CC2)o1 | u | -23% | i | 32µM*
COc1ncc(-c2nc(-c3c(C)noc3C)cc3c2cc(C)n3CCN(C)C)cn1 | u | -3%[70.6 µM] | i | u
COc1ccc(-c2ccccc2NC(=O)C2CCCN(Cc3ccc(O)c(OC)c3)C2)cc1 (centres undefined) | u | -1% | i | u
SMILES | HEK293 tox | NPR1 antag | Luciferase inh | 3T3 cytotox
CNC(=O)c1cc(C2CC2)nc2onc(C3CCCN(C(=O)c4cccc(Cl)c4)C3)c12 (centres undefined) | u | x | x | -29%
COc1cccc(CN2CCCC3(CCN(C(=O)c4ccc(OC)nc4OC)C3)C2)c1 (centres undefined) | u | -1% | i | u
COCCNC(=O)C1(C)CN(Cc2ccccc2)Cc2ccc(Nc3ccccc3)nc21 (centres undefined) | u | -2%[70.6 µM] | i | u
O=C(c1ccc(C(F)(F)F)cc1)N1CCC2(CC1)CC(=O)N(c1ccccc1)c1ccccc1O2 | u | 14% | i | u
Cc1ccccc1CNC[C@H]1Cn2c(-c3ccccc3)cnc2CO1 | 112µM* | -5%[70.6 µM] | i | u
C=CCc1ccccc1OCCN(C)Cc1nc(C)ccc1O | u | 0% | i | u
Cc1noc2c(NCCc3ccccn3)cc(-c3ccccn3)nc12 | 56µM* | 1%[70.6 µM] | i | u
Fc1ccc(C2Cn3nnc(-c4nc(-c5ccccc5)no4)c3CO2)cc1 (centres undefined) | -5% | -6% | i | -17%
CCN1c2cc(C(=O)Nc3cccc(OC(F)(F)F)c3)ccc2C(=O)N2CCCCCC21 (centres undefined) | u | -6% | i | 28µM*
O=C1[C@@H]2C[C@@H](CN2Cc2nccs2)Oc2ccccc2N1Cc1ccc(OC(F)(F)F)cc1 | u | -30% | i | u
COc1ccccc1CN(Cc1ccccc1OC)C[C@@H]1C=C(C)[C@H](Cc2nc3c(C)cccc3[nH]2)C[C@H]1C(C)C | 16µM* | u | i | 32µM*
COc1ccc(S(=O)(=O)N2CCOC[C@H](Oc3ccc(C(F)(F)F)cn3)C2)cc1 | 100µM* | u | i | u
CC(C)CNC(=O)CN1CN(c2ccccc2)C2(CCN(C(=O)NC3CCCCC3)CC2)C1=O | -13% | 2% | i | u
Cc1cc(C)n(CCC(=O)N2CC(Oc3ccc(-c4nc(-c5ccccc5)no4)cc3)C2)n1 | 32µM* | 0.4µM* | u | u
Cn1c2c(c3ccccc31)CN(C(=O)Nc1ccccc1F)CC2 | 45µM* | -3% | u | 35µM*
CCc1nn(-c2ccccc2)c(Oc2ccc(C)cc2)c1CCC(=O)N1CCSCC1 | 40µM* | -4% | i | u
CCc1nn(-c2ccccc2)c(Oc2cccc(C)c2)c1CCC(=O)N1CCOCC1 | 40µM* | -22% | i | u
O=[N+]([O-])c1cccc(-c2noc([C@@H]3C[C@@H](O)CN3Cc3ncc[nH]3)n2)c1 | -17%[172 µM] | 3%[70.6 µM] | i | -20%[174 µM]
COc1ccccc1C(=O)N1CCC2(CC1)COc1ccccc1CN2 | 63µM* | 6%[70.6 µM] | i | u
COc1cc(C(=O)N2CCCN(c3cc(-c4ccc(F)cc4)[nH]n3)CC2)cc(OC)c1OC | 2% | -1% | i | i
COc1ccc(CC(=O)NC2CCCN(c3ccnc4ccnn34)C2)cc1 (centres undefined) | 5% | x | x | -12%
CC(C)(C)C(=O)NCCNC(=O)c1ccc(-c2cccc(C(F)(F)F)c2)cc1 | 28µM* | x | x | u
COc1ccc(C(=O)NC2CCN(c3cc(-c4ccc(Cl)cc4)[nH]n3)C2)c(C)c1 (centres undefined) | u | -16% | i | u
c1ccc(Nc2cc3c(cn2)NCCN(Cc2ccccn2)C3)cc1 | u | 2%[70.6 µM] | i | -18%[138 µM]
O=C(NCc1sc2ccccc2c1Cl)[C@H]1CCC[C@H](O)C1 | -29% | -3% | i | -33%

Screening data as filed in PubChem.
